High-throughput results: PubChem BioAssay, several laboratories
This excerpt belongs to a sample that is enriched for hits.
RmlCD inh 1536: M. tuberculosis RmlC/RmlD inhibition; inhibition, % at 3.6 µM; 160,000 compounds, 0.03% hits; RmlC+RmlD coupled enzyme assay, percent inhibition; primary screen in compound mixtures; P9WH09+P9WH11; in the data active = inhibition mostly above about 34%, no sharp cut-off; inconclusive = no clear call, values can overlap the other calls; inactive = mostly below about 22%
Target sequence (P9WH09 whole entry, looked up): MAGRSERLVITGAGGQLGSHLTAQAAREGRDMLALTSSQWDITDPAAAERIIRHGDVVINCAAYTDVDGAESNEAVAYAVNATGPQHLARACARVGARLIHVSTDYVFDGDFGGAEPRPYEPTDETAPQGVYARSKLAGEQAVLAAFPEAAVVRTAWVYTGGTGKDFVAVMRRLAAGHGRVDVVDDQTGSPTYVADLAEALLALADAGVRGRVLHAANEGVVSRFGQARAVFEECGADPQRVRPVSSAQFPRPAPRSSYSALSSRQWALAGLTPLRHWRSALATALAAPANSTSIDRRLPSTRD
Target sequence (P9WH11 whole entry, looked up): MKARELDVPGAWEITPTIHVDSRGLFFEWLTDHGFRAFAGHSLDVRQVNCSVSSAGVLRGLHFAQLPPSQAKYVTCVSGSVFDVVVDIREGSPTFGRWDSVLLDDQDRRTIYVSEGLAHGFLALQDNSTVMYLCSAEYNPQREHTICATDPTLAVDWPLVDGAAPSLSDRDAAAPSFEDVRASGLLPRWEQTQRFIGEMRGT
YopH inh: inhibitors of Yersinia enterocolitica YopH tyrosine phosphatase; fluorescence Ex485/Em525; inhibition, % (no concentration beside the values); 140,000 compounds, 0.16% hits; AID 898; in the data active = inhibition above about 50%
Of the large screens only hits and unclear results are named; the others gave an inactive call.

COC(=O)c1ccc(Cl)c(NC(=O)CN2CCN(Cc3ccccc3)CC2)c1	YopH inh 63.7 (no result: RmlCD inh 1536)
CCCCNC(=O)c1c(N)n(CCCOC)c2nc3ccccc3nc12	none (no result: RmlCD inh 1536)
CCN(CC)C(=O)Oc1cc(=O)n2c3c(cccc13)CCC2	none
N#Cc1nc(-c2cccc(Cl)c2)oc1NCc1cccnc1	none (no result: RmlCD inh 1536)
CCOC(=O)N1CCN(C(=O)COc2cc(=O)n(CC)c3ccccc23)CC1	none (no result: RmlCD inh 1536)
Cn1c(=O)cc(C(=O)N/N=C/c2ccc(F)cc2)[nH]c1=O	none (no result: YopH inh)
Cc1ccc(SCC(=O)Nc2ccc(-c3nc4ccccc4[nH]3)cc2)cc1	none
COc1ccc(NC(=O)c2cccnc2SC)cc1S(=O)(=O)N1CCCCC1	none
COc1c(OC2OC(C(=O)O)C(O)C(O)C2O)cc(O)c2c(=O)cc(-c3ccccc3)oc12 (stereo not drawn)	none (no result: RmlCD inh 1536)
COC(=O)c1ccc(NC(=O)C2C3CCC(C3)C2C(=O)O)cc1 (stereo not drawn)	none (no result: RmlCD inh 1536)
O=C(CSc1nnc(-c2ccccc2)o1)n1c2c(c3ccccc31)CCCC2	YopH inh 56
CNC1=C(N(C(C)=O)c2ccc(Br)cc2)C(=O)c2ccccc2C1=O	YopH inh 84.0 (no result: RmlCD inh 1536)
CC(C)(C)C(=O)[C@@H]1[C@@H]2C(=O)N(Cc3ccccc3)C(=O)[C@@H]2[C@H]2c3ccccc3C=CN12	none
COCCCn1c(N)c(C(=O)OCCOC)c2nc3ccccc3nc21	YopH inh 50.6 (no result: RmlCD inh 1536)
COCCOC(=O)C1=C(C)NC2(O)c3ccccc3C(=O)C12O (stereo not drawn)	none (no result: YopH inh)
CCCCC1=CC2=CC(=O)C(C)(OC(=O)CC)C(=O)C2=CN1C1CCCC1 (stereo not drawn)	none (no result: YopH inh)
COc1ccc(NC(=O)CSc2nnc(CCC(=O)Nc3ccc(C)c(Cl)c3)n2C)cc1	none
CC(=O)NS(=O)(=O)c1ccc(NC(=O)COc2ccc(C(=O)c3ccccc3)cc2)cc1	none
COc1cccc(-c2nc3ccccc3s2)c1O	none (no result: YopH inh)
CCC(C(=O)Nc1cc(C(=O)Nc2cc(C)ccn2)ccc1Cl)c1ccccc1 (stereo not drawn)	none
COCCNC(=O)c1c(NC(=O)c2ccco2)n(Cc2ccccc2)c2nc3ccccc3nc12	none
COC(=O)Cc1c(C)c2ccc(OC(=O)c3ccco3)cc2oc1=O	RmlCD inh 1536 83.0
Oc1ccc2ccccc2c1C=NC12CN3CCN(CN(C3)C1)C2	YopH inh 81.5
Cc1[nH]n(-c2ccccc2)c(=O)c1C(C[N+](=O)[O-])c1ccc(F)cc1 (stereo not drawn)	none
O=C1CC(=O)N(CCc2ccccc2)C(=O)N1CCc1ccccc1	none
O=C(CN(Cc1cccs1)C(=O)CNS(=O)(=O)c1ccccc1)NC1CCCC1	none (no result: YopH inh)
CC1(C)Cc2nc3scc(NC(=O)c4ccccc4)c3cc2CO1	none (no result: YopH inh)
COc1ccc(NC(=O)/C(=C\c2cccnc2)NC(=O)c2cccs2)cc1	none
CC(C)CCNC(=O)C(=O)NCc1ccccc1	none (no result: YopH inh)
CC(C)=C(C#N)c1nc2ccccc2s1	none (no result: RmlCD inh 1536)
C=CCSc1nnc2c(n1)OC(C)=Nc1ccc(Br)cc1-2	none (no result: YopH inh)
O=C1c2ccccc2C(=O)c2c1cccc2-n1nnc2ccccc21	none (no result: YopH inh)
COc1cccc(/C=N/NC(=O)c2cc3c(OC)cccc3[nH]2)c1OC	none
CC(=O)Nc1sc(N/N=C/c2ccc(N(C)C)cc2)nc1-c1ccc(C)cc1	RmlCD inh 1536 63.6 (no result: YopH inh)
COc1ccc(/C=N/NC(=O)c2sc3nc(C)cc(C)c3c2N)cc1	none (no result: YopH inh)
COc1ccc(-c2cc(C(F)(F)F)n3nc(C(=O)N(C)Cc4ccccc4)cc3n2)cc1OC	RmlCD inh 1536 40.3 (no result: YopH inh)
O=C1CC(N(O)c2ccccc2)C(=O)N1Cc1ccccc1 (stereo not drawn)	YopH inh 56.7
CCCn1c(SCC(=O)Nc2nnc(CC)s2)nnc1-c1ccncc1	none (no result: YopH inh)
CC(C)=CCC(C)(C)/C=N/NC(N)=O	none (no result: YopH inh)
COC(CNC(=O)c1coc2nc3ccccc3nc12)OC	RmlCD inh 1536 73.9 (no result: YopH inh)
COC(c1ccccc1)c1nnc(CCC(=O)N(C)Cc2cccc(-n3cccn3)c2)o1 (stereo not drawn)	none (no result: YopH inh)
O=c1oc2c(CN3CCOCC3)c(O)ccc2c2c1CCCC2	RmlCD inh 1536 44
CC(=O)Nc1ccc(-c2nnc(SCC(=O)n3c4c(c5ccccc53)CCCC4)n2C)cc1	YopH inh 75 (no result: RmlCD inh 1536)
CCC(=O)N(CCC1(c2ccccc2OC)CCOC(C(C)C)C1)Cc1ccco1 (stereo not drawn)	none (no result: YopH inh)
CCOC(=O)C1=C(C)NC2(O)c3ccccc3C(=O)C12O (stereo not drawn)	YopH inh 67.6
O=C1C2=C(c3ccccc31)[N+](=O)C1CCCCC1N2[O-] (stereo not drawn)	none
COc1ccccc1N1C(C)=CC(=C(C#N)c2nc3ccccc3s2)C=C1C	YopH inh 70.0
N#Cc1nc(-c2ccc(OCc3ccccc3)cc2)oc1N1CCC(C(N)=O)CC1	none
CCOC(=O)C1CCN(C(=O)COc2ccc(S(=O)(=O)N3CCCC3)cc2C)CC1	none (no result: YopH inh)
Cc1ccc2n(n1)c(=O)c(Cc1ccccc1)c([O-])[n+]2-c1ccccc1	none
O=C(O)C1OC(Oc2cc3oc(-c4ccccc4)cc(=O)c3c(O)c2O)C(O)C(O)C1O (stereo not drawn)	YopH inh 53.2 (no result: RmlCD inh 1536)
CCCCn1c(-c2cccs2)nc2nc3ccccc3nc21	none (no result: RmlCD inh 1536)
CC(=O)Nc1cc(OC(C)=O)c2nonc2c1OC(C)=O	YopH inh 76 (no result: RmlCD inh 1536)
